Assays:
Test in all cases: DAPPL (digital affinity profiling via proximity ligation, sequencing); 10 mM Tris-HCl pH 7.5, 50 mM NaCl, 1 mM DTT, 4% glycerol, room temperature, 30 min; GST-TFs on glutathione beads, 16-mer random dsDNA library, 0.1% formaldehyde crosslink after washing; high values mean tight binding
Conditions in all cases: protein: recombinant; tags: N-terminal GST; dsDNA, one strand shown
FLI1 = target: T1, FLI1 (Homo sapiens, UniProt Q01543 1-452)
T1 sequence: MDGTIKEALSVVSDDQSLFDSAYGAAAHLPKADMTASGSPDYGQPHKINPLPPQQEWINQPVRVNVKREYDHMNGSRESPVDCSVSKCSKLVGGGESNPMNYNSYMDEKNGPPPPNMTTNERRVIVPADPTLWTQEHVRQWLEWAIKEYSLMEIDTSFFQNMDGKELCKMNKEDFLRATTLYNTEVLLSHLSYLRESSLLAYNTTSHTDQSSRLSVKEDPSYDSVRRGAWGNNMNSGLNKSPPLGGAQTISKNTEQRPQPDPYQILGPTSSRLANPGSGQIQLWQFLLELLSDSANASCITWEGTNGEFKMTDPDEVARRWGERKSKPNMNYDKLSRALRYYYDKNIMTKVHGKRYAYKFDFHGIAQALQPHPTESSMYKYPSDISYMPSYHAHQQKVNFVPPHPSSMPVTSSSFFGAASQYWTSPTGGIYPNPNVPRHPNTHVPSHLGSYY
Method in brief: (§1)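 Pools were built from human transcription factors expressed in yeast as GST fusions, captured on glutathione beads and DNA-barcoded, along with a tag-only sample. Incubation with 200 nmole of a 16-mer random double-stranded DNA library lasted 30 min at room temperature in Tris/NaCl/DTT/glycerol buffer, and was followed by washing, 0.1% formaldehyde crosslinking, proximity ligation, PCR amplification and Illumina NextSeq500 sequencing. Binding signal is the quotient of each hexamer's read frequency for a factor and its frequency for the tag-only sample.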

ELK1 = target: T2, ELK1 (Homo sapiens, UniProt P19419 1-428)
T2 sequence: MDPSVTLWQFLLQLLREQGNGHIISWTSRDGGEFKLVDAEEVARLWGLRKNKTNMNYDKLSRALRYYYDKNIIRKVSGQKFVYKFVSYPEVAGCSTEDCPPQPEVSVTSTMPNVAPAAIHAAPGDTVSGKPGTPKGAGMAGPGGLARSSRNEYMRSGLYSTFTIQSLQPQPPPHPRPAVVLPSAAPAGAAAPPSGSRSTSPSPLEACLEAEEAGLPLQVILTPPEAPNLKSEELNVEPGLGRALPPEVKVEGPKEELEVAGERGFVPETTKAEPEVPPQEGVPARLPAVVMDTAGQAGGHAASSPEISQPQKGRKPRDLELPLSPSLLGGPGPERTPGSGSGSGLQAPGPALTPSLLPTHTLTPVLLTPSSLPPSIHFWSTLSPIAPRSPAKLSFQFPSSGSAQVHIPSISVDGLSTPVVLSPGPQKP
Method in brief: as §1

GABPA = target: T3, GABPA (Homo sapiens, UniProt Q06546 1-454)
T3 sequence: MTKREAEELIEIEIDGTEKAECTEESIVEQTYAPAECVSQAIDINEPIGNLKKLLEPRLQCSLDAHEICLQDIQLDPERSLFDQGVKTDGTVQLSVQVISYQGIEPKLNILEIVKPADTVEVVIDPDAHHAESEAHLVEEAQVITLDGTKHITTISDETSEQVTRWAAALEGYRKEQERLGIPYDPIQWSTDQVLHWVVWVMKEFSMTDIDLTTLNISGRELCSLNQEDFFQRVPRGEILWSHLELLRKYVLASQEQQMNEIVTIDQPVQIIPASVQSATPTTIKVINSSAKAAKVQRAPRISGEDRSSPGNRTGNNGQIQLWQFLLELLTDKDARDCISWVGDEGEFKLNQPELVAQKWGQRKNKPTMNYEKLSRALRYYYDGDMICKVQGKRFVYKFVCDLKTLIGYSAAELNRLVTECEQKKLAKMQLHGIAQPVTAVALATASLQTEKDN
Method in brief: as §1

ERG = target: T4, ERG (Homo sapiens, UniProt P11308 1-479)
T4 sequence: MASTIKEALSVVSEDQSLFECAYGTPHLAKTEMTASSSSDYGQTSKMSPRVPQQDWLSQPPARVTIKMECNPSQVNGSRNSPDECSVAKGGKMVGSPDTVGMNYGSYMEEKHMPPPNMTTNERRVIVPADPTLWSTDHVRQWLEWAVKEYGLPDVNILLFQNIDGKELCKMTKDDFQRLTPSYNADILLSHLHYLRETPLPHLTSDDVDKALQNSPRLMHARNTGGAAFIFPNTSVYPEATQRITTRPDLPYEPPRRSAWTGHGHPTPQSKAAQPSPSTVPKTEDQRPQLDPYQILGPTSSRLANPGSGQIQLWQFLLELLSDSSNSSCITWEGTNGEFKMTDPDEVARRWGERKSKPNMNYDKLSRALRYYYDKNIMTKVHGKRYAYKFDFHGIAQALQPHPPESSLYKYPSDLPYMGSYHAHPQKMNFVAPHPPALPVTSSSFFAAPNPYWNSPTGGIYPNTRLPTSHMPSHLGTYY
Method in brief: as §1

ELF1 = ELF1 (Homo sapiens, UniProt P32519 1-619)
ELF1, sequence (P32519 whole entry): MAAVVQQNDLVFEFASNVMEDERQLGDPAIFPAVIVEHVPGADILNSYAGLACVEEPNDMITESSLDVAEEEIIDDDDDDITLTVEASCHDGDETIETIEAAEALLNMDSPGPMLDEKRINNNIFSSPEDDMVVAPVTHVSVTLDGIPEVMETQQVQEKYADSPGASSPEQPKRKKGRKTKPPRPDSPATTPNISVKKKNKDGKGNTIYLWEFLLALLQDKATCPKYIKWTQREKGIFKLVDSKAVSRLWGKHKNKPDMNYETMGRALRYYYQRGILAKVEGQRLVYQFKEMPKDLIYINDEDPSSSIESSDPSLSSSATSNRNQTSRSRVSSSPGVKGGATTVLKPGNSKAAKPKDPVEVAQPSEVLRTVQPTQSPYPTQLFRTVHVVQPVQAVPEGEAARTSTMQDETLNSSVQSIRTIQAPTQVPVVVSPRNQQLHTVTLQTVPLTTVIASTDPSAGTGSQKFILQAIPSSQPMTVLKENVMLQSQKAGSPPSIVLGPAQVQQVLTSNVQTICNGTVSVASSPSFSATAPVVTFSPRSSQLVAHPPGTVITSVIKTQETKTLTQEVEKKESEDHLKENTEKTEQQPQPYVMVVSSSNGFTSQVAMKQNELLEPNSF
Method in brief: as §1

EHF = target: T5, EHF (Homo sapiens, UniProt Q9NZC4 1-300)
T5 sequence: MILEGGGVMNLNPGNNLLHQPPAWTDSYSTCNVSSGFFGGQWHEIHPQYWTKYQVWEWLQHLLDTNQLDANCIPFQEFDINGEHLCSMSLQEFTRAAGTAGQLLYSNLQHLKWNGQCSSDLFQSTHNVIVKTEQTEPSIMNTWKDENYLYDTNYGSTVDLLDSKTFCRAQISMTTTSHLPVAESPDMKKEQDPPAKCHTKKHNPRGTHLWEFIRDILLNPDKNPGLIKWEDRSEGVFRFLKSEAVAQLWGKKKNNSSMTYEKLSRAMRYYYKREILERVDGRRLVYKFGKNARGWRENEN
Method in brief: as §1

SPI1 = SPI1 (Homo sapiens, UniProt P17947 1-270)
Method in brief: as §1

SPIB = SPIB (Homo sapiens, UniProt Q01892 1-262)
SPIB, sequence (Q01892 whole entry): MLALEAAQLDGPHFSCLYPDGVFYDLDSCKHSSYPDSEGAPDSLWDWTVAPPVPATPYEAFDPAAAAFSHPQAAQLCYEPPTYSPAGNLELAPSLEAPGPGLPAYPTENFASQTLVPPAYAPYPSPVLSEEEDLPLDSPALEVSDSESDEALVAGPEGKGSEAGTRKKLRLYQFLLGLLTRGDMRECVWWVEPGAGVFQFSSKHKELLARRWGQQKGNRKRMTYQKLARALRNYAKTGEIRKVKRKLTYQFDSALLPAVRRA
Method in brief: as §1

ELK3 = target: T6, ELK3 (Homo sapiens, UniProt P41970 1-407)
T6 sequence: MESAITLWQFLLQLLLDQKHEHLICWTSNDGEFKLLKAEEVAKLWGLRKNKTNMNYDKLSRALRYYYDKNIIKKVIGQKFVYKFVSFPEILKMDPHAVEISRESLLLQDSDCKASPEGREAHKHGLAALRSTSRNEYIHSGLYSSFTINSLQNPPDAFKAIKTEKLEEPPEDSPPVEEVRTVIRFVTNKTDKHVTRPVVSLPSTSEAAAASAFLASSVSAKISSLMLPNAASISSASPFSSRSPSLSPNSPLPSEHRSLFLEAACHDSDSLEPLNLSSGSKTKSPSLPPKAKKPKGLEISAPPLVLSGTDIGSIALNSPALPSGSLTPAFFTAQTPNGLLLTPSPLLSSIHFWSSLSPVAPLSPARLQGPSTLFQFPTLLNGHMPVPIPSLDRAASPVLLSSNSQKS
Method in brief: as §1

ETV5 = ETV5 (Homo sapiens, UniProt P41161 1-510)
ETV5, sequence (P41161 whole entry): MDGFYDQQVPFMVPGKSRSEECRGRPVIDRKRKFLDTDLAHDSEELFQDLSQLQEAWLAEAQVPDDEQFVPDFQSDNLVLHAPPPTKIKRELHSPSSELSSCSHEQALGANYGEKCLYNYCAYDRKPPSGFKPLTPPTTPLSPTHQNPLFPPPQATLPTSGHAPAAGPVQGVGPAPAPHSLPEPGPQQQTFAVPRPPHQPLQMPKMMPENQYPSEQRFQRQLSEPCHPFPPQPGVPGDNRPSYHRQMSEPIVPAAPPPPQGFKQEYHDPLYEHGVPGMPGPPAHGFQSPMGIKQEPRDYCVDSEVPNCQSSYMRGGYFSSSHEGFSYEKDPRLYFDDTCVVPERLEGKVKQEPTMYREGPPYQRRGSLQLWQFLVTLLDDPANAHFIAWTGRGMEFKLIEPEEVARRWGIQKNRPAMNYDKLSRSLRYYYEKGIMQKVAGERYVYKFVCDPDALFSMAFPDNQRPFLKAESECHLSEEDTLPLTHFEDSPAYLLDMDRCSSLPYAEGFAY
Method in brief: as §1

TCATAC
binding signal (FLI1): 1.08 fold enrichment (6-mer frequency, TF over GST control)
binding signal (ELK1): 1.1 fold enrichment (6-mer frequency, TF over GST control)
binding signal (GABPA): 1.09 fold enrichment (6-mer frequency, TF over GST control)
binding signal (ERG): 1.14 fold enrichment (6-mer frequency, TF over GST control)
binding signal (ELF1): 1.15 fold enrichment (6-mer frequency, TF over GST control)
binding signal (EHF): 1.02 fold enrichment (6-mer frequency, TF over GST control)
binding signal (SPI1): 1.13 fold enrichment (6-mer frequency, TF over GST control)
binding signal (SPIB): 1.16 fold enrichment (6-mer frequency, TF over GST control)
binding signal (ELK3): 1.17 fold enrichment (6-mer frequency, TF over GST control)
binding signal (ETV5): 1.02 fold enrichment (6-mer frequency, TF over GST control)

— publication PMC7862700, “An all-to-all approach to the identification of sequence-specific readers for epigenetic DNA modifications on cytosine”
